Out of some 220,000 compounds screened, about 5,700 (2.6%) were called active. Not shown: some 18% with an inconclusive outcome. What follows is part of a selection rich in actives, with near analogues and random picks from the rest. A number with no mark means an inactive call. Calls come from the whole dose curve; as a rule, active = well fitted inhibition curve with a large enough effect; inconclusive = small, poorly fitted or top-dose-only effect; inactive = no such curve, though single readings can be large or run the other way.
Potency is the fitted concentration of half-maximal effect.

Sequence of Lysine-specific demethylase 5B (Homo sapiens) (Q9UGL1 whole entry, looked up): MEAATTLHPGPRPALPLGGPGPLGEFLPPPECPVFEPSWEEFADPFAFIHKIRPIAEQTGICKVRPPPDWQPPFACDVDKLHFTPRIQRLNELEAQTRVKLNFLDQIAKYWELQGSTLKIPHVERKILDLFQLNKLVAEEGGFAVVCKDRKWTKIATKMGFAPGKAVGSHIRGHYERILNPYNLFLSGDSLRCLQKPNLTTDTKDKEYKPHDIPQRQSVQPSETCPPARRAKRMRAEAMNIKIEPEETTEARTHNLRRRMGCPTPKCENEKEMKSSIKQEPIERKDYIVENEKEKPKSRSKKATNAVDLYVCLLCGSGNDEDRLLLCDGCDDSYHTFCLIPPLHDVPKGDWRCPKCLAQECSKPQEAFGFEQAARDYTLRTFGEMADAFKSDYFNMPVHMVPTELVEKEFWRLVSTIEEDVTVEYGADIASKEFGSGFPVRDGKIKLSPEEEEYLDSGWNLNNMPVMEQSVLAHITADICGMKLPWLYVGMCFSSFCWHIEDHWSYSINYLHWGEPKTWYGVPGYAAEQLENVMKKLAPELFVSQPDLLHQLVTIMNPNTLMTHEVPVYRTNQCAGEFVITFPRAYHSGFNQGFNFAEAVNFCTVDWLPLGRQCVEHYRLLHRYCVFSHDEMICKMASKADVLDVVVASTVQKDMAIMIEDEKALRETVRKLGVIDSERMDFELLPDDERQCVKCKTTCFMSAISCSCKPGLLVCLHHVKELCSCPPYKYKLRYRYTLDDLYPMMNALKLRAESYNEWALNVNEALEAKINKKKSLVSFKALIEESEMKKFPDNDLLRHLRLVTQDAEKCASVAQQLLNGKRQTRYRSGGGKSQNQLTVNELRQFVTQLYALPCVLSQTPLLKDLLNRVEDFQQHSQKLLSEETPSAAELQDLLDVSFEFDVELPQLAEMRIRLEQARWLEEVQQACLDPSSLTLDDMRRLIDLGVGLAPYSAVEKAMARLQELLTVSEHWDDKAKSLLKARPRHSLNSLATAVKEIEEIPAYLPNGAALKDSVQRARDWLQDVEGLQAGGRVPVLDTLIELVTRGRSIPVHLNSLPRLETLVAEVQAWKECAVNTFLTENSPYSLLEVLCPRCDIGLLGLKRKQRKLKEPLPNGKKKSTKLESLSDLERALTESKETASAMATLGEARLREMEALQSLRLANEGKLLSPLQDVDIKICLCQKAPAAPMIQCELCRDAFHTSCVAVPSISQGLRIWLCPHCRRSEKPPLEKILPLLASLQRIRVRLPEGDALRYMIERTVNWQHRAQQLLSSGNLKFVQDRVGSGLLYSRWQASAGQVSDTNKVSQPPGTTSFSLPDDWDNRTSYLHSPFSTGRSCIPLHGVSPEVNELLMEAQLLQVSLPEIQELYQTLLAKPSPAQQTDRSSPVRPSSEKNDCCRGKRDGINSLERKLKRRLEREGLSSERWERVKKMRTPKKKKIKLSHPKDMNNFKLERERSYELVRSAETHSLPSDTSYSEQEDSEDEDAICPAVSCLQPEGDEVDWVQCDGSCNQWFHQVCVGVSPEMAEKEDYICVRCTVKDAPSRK

The target of this assay is Lysine-specific demethylase 5B (Homo sapiens) (UniProt Q9UGL1). The assay is described as follows: Primary screen for KDM5B Histone Demethylases FDH-coupled qHTS. For activity change, negative = inhibition: 0% is about no effect. Note: nearly all actives have a fitted effect of over 70% in size. The conditions noted are these: FDH-coupled NADH fluorescence (FDH is formaldehyde dehydrogenase); series mostly up to 57.7 µM; activity change, negative = inhibition: at the top concentration. An excerpt:
Assay Submitter (PI): Qin Yan, Ph.D. (Yale University) and Xiaodong Cheng, Ph.D. (MD Anderson) This project was funded as part of the NCI NEXT Program and Chemical Biology Consortium (CBC) The histone demethylases, KDM5A and KDM5B catalyze the demethylation of lysine 4 on histone H3 (H3K4me3/2). They are overexpressed in a variety of cancers and have been implicated in cancer cell growth, metastasis, drug resistance, and tumor growth. KDM5A is amplified and overexpressed in breast and gastric cancer; and is translocated in leukemia. While KDM5B is highly expressed in human mammary tumors and breast cancer cell lines, but not in normal adult breast tissue. Moreover, knockdown of KDM5B leads to upregulation of tumor suppressor genes, including BRCA1. The goal of this project is to employ qHTS to identify selective small molecule inhibitors of KDM5A/B demethylase activity to better understand the role of KDM5 in cancer and to develop novel therapies. We employed an FDH-coupled assay previously reported by Sakurai et al. to monitor in vitro KDM5 demethylase activity. Compounds showing dose response inhibition are re-acquired, validated, and tested for non-specific interference with the formaldehyde dehydrogenase (FDH) counterscreen. True inhibitors are validated using an AlphaLisa secondary screen, which employs an H3K4(me2-1)-specific antibody to monitor demethylation of a biotin-tagged H3K4(me3) peptide substrate. Inhibitors are profiled against KDM4A and KDM6A AlphaLisa counterscreens to determine level of demethylase specificity; and against the TruHits counterscreen to eliminate non-specific inhibitory activity on the AlphaLISA detection method. Selective inhibitors identified from the primary and secondary screening are tested in cells using immunofluorescence to monitor global H3K4 tri-methylation as a measure of KDM5A/B inhibition. Early Translation Branch (ETB) National Center for Advancing Translational Sciences (NCATS), Rockville, MD National Institute of Health (NIH), Bethesda, Maryland [1] Sakurai, M et al. A miniaturized screen for inhibitors of Jumonji histone demethylases. Mol Biosyst. 2010 Feb;6(2):357-64. doi: 10.1039/b912993f. Epub 2009 Oct 8.
Materials: 1536-well Black, solid bottom, medium binding assay plate is purchased from Greiner Bio-one. The enzymes (KDM5B) and substrate (H3K4me3/2) are provided by the principal investigators. The buffer for this assay is composed of 50mM HEPES at pH 7.5 with 0.01% Tween-20. FDH coupled Demethylase qHTS protocol: Three microliter enzyme mix (buffer + 200nM KDM5BDeltaAP final concentration) is dispensed into the assay plate using the BioRAPTR Flying Reagent Dispenser (FRD; […]). Compound (at various final concentration) and control solution is pin transferred to the assay plate using the Kalypsys 1536-pin tool apparatus. The assay plate is incubated for 10 min at room temperature followed by addition of 1uL substrate mix (buffer + 100uM ascorbic acid, 50uM ferrous ammonium sulfate, 12.5uM H3K4Me3, 25uM a-ketoglutarate, 0.25 mM NAD+, 0.25 U/mL formaldehyde dehydrogenase using the FRD yielding a total reaction volume of 4 uL. Initial fluorescence (Read1) is detected using the PerkinElmer ViewLux plate reader equipped with 340 nm excitation and 450 nm emission filters. The final fluorescence (Read2) signal is obtained after 30 min of room temperature incubation. Delta RFU is calculated (Read2 - Read1) and is used to generated dose response curves.
As for `COc1ccc(NC(=O)C2(C)CN(C)Cc3ccc(Nc4cccc(OC)c4)nc32)cc1` (configuration not stated), the Potency was 14.1 µM (active).
Take `Cc1noc(C)c1CCCNC(=O)c1ccc(N(C)C2CCOC2)nc1` (configuration not stated): the “activity change, negative = inhibition” value is 1.14%.
Take `Cc1cc(C)n(CC(=O)N2CC[C@@H]3CN(S(C)(=O)=O)[C@@H]3C2)n1`: the “activity change, negative = inhibition” value is -16.1%.
Consider `COc1cc(CNCC(O)c2ccccc2)ccc1Oc1nnnn1-c1ccccc1` (configuration not stated), for which the “activity change, negative = inhibition” value was 22.5%.
For `COCCC(=O)NCC1Cn2cccc2C(=O)N1Cc1ccccc1` (configuration not stated), the “activity change, negative = inhibition” value is -21.7%.
In the case of `CC(C)CN[C@H]1[C@H](O)[C@H](O)C[C@@H]1c1ccc(N2CCOCC2)nc1`, the Potency is 35.5 µM (active).
Regarding `CN1C(=O)CC(C(=O)O)C12CCN(CCc1ccccn1)CC2` (configuration not stated), the “activity change, negative = inhibition” value was 25.7%.
In the case of `CCOc1ccc(-c2cc3c(=O)n(CCNC(=O)c4ccc(OC)cc4C)ccn3n2)cc1`, the Potency was 28.2 µM (active).
Regarding `COc1cccc(/C=C2\C=C(c3ccc(C)cc3)OC2=O)c1OC(C)=O`, the “activity change, negative = inhibition” value was -8.74%.
Turning to `Cc1csc(CNC(=O)N(C)Cc2ccc3c(c2)OCCO3)n1`, the “activity change, negative = inhibition” value was 2.14%.
Regarding `CCOC(=O)CN(CCOC)C(=O)CCCc1ccccc1`, the “activity change, negative = inhibition” value was 15%.
Turning to `Cc1ccc(-c2nnc3ccc(-c4ccoc4)nn23)nc1`, the Potency is 31.6 µM (active).
Regarding `CCN(c1ccc(NC(=O)c2nccnc2N)cc1)C(C)C`, the “activity change, negative = inhibition” value was -22.1%.
Turning to `Cc1ccc(-c2ccc3nnc(CNC(=O)c4ccccn4)n3n2)cc1`, the Potency was 31.6 µM (active).
Take `Cc1ccc(CN2CCNC(=O)C2CC(=O)NC2(CO)CCCC2)cc1` (configuration not stated): the “activity change, negative = inhibition” value is -28.9%.
Take `CN(CCc1cn[nH]c1)c1ccc(-c2nc(-c3ccccc3F)no2)cn1`: the Potency is 28.2 µM (active).
With `CCOc1ccccc1NC(=O)c1cnc2ccccc2n1`, the “activity change, negative = inhibition” value is 4.75%.
On the same count and under the same terms, under `CCOc1ccc(CC(=O)N2CCC(Cc3nc(-c4cnccn4)no3)CC2)cc1` stands 14.8%; under `O=C(Nc1cccnc1)c1ccc2c(c1)OCCN(c1ccccc1)C2`, -25.6% [at 86.2 µM].
`CCc1nn(C(C)C(=O)NCc2ccccc2Cl)c(=O)c2cc3occc3n12` (configuration not stated): the “activity change, negative = inhibition” value is 8.4%.
Take `Cc1ccnc(N2CC[C@@H]3[C@@H](CCC(=O)N3CCc3ccccn3)C2)n1`: the Potency was 22.4 µM (active).
Turning to `CC/C(=N/N=C(/CC)c1ccccc1)c1ccccc1`, the “activity change, negative = inhibition” value was 23.2%.
On to `c1ccc([C@@H]2CNC[C@H]2COCC2CC2)nc1`, for which the Potency was 15.8 µM (active).
As for `COc1ccc(CNC(=O)c2cccc3c2CCN3C(=O)c2ccc(F)cc2)cc1OC`, the “activity change, negative = inhibition” value is -17.8%.
In the case of `O=C(NC1CCN(c2cc(-c3ccc(F)cc3)[nH]n2)C1)c1ccc2c(c1)OCO2` (configuration not stated), the Potency entry is “inactive”.
`Cc1occc1-c1nnc(SCC(=O)c2cc(C)n(C3CC3)c2C)n1C`: the Potency entry was “inactive”.
`CCn1nc(C(=O)Nc2ccc(I)cc2C)c2ccccc2c1=O`: the “activity change, negative = inhibition” value was 7.2%.
For `O=C1CC(c2nc(-c3ccc(Oc4ccccc4)cc3)no2)CN1c1ccccc1` (configuration not stated), the “activity change, negative = inhibition” value was 21.5%.
With `COc1ccc(-c2cc(N3CCN(C(=O)Cc4cccc(OC)c4)CC3)n[nH]2)cc1`, the “activity change, negative = inhibition” value was -10.2%.
Regarding `O=C(Cc1cccc(Cl)c1)N1CCC2(CC1)CN[S+](=O)([O-])c1cccnc1O2`, the Potency is 79.4 µM (active).
For the compound `CCn1cc(-c2ccccc2)cc1C(=O)NCc1ccccn1`, the “activity change, negative = inhibition” value is -13.5%.
For the compound `Cc1sc(NCCC(C)C)nc1-c1ccc(NS(C)(=O)=O)cc1`, the “activity change, negative = inhibition” value was -7.19%.
As to `CC(=O)Nc1cccc(C(=O)N2CCC3(CC2)NC(=O)N(c2cccc(Cl)c2)N3)c1`, the “activity change, negative = inhibition” value was -3.68%.
Turning to `CCc1nc2ccc(C(=O)NCCCN(CC)CC)cc2nc1CC`, the “activity change, negative = inhibition” value is -4.96%.
Regarding `COc1ccc(C(=O)Nc2cccc(-c3nnc4n3CCCC4)c2)cc1`, the “activity change, negative = inhibition” value is -18.8%.
Take `Cc1cccc(NN)c1C`: the “activity change, negative = inhibition” value was 13.4%.
Same read-out and setting: under `CCN1C(=O)C2CC3(CCN(C(=O)c4nccn4C)CC3)CN2C1=O` (configuration not stated) stands -0.431%; under `Cc1ccc(OCCOc2cccc(/C=N/NC(N)=O)c2)cc1`, 10.1%.
In the case of `O=C([C@@H]1C[C@H](c2ccc(F)cc2)N([S+](=O)([O-])C2CC2)C1)N1CCN(c2ccccn2)CC1`, the Potency was 20 µM (active).
Consider `Cc1nc(C(=O)N2CC[C@H](N3CCN(C)CC3)[C@H](CCCO)C2)cs1`, for which the “activity change, negative = inhibition” value was -27.3%.
In the case of `CC(C)(C)c1ccc(C(=O)N2C[C@@H](CO)[C@H](c3ccccn3)C2)cc1`, the “activity change, negative = inhibition” value was 11.8%.
As for `CC(Sc1ccc2c(c1)OCCCO2)C(=O)O` (configuration not stated), the “activity change, negative = inhibition” value was -13.6%.
For the compound `COc1ccccc1C(=O)OCC(=O)NCCNC(=O)COC(=O)c1ccccc1OC`, the “activity change, negative = inhibition” value was 0%.
In the case of `O=C1CCN(C(=O)C2CCN(C(=O)CCCc3ccccc3)CC2)CCCCCCN1`, the “activity change, negative = inhibition” value was -22.1%.
`Cc1ccc(C)n1-c1c(C(=O)NCCN2CCOCC2)sc2ncccc12`: the “activity change, negative = inhibition” value is -13.7%.
For `CC(=O)c1ccc(NC(=O)COc2ccccc2-c2nc(-c3ccccc3)no2)cc1`, the “activity change, negative = inhibition” value is -17.9%.
Turning to `O=C(NC1CCCCC1)c1cc(C2CC2)on1`, the “activity change, negative = inhibition” value is 20.7%.
Turning to `O=C(COc1ccccc1)N1CC2(C1)CN(Cc1ccc(Cl)cc1)C(=O)O2`, the “activity change, negative = inhibition” value was -3.94% [at 86.2 µM].
On to `Cc1cc(=O)oc2cc(OCC(=O)NCC(C)(c3ccccc3)c3ccccc3)ccc12`, for which the “activity change, negative = inhibition” value is -25%.
On to `O=C(Nc1ccc(SC2CCCC2)cc1)C1CCCC1`, for which the “activity change, negative = inhibition” value is -1.52%.
In the case of `Cc1cc(Br)ccc1NC(=O)CN(C)Cc1ncc(-c2ccc(F)cc2)o1`, the “activity change, negative = inhibition” value was -15.3%.
As to `COc1cccc2c1CCN=C2C[C@H]1CN(C(=O)C(C)(C)C)CC[C@H]1CC(=O)O`, the Potency is 35.5 µM (active).

Source of the values: PubChem BioAssay AID1347165 (National Center for Advancing Translational Sciences (NCATS), 2019).
